Compound activity from PubChem BioAssay.
Only a selection was taken, and hits are over-represented in it overall.
NSD2 block: inhibitors of human NSD2 methyltransferase; hit rate 0.07% among 44,000; AID 624260; O96028; inhibition, % at 12.5 µM; NSD2-SET H3K36me1 DELFIA fluorescence, biochemical; in the data active = inhibition above about 54%, passing the limit was not always enough;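 note: inhibitors reduce the monomethyl H3K36 fluorescence signal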
Target sequence (O96028 whole entry, looked up): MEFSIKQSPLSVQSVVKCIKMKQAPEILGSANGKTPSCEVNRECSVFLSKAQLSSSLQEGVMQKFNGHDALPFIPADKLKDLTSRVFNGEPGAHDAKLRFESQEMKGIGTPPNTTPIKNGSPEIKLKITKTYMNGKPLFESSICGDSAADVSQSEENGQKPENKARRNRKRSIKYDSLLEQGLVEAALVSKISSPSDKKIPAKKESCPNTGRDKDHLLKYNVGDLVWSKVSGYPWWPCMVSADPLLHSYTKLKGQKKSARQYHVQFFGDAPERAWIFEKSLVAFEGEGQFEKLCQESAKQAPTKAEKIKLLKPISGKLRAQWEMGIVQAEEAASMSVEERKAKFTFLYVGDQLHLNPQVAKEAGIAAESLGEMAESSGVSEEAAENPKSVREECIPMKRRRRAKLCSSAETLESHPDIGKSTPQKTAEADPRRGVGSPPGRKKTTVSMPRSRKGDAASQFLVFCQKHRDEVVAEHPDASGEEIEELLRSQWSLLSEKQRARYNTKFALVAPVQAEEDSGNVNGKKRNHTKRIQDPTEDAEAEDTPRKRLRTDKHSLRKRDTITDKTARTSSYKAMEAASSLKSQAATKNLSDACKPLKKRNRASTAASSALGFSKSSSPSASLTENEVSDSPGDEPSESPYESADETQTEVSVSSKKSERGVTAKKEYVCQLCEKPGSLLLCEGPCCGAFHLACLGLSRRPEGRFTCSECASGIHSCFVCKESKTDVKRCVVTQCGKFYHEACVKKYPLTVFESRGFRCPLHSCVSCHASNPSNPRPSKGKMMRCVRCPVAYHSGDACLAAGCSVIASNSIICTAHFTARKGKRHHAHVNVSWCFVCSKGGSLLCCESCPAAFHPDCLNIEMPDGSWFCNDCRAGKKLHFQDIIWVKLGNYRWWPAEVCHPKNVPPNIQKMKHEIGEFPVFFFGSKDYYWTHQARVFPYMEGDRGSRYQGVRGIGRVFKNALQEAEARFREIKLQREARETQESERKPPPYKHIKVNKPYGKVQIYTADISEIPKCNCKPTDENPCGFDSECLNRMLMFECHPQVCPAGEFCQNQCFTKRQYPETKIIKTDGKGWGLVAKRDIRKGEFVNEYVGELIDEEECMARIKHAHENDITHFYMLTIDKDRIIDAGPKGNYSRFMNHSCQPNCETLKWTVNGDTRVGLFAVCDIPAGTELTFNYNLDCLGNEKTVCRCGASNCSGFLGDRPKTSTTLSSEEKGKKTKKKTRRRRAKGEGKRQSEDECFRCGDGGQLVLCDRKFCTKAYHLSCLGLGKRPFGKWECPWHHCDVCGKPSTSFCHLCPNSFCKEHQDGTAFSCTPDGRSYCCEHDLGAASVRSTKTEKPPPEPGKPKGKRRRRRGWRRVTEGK
* = called active by the depositor.

SMILES	NSD2 block
COC(=O)C1=CO[C@@H](O[C@@H]2O[C@H](CO)[C@@H](O)[C@H](O)[C@H]2O)[C@H]2[C@@H]1[C@H](OC(C)=O)C[C@]2(C)O	2.1
COc1cc(C[C@@H]2CO[C@@H](c3ccc(O)c(OC)c3)[C@@H]2CO)ccc1O	68.0*
O=C(O)CCCCCCC(=O)Nc1ccc(C2CC(CSc3nc(-c4ccccc4)c(-c4ccccc4)o3)OC(c3ccccc3)O2)cc1 (configuration not stated)	40.9
CC(C(=O)O)c1ccc(C(=O)c2ccccc2)s1 (configuration not stated)	0.6
Cc1ccc(S(=O)(=O)Nc2ccc3c(c2)C(=O)N([C@H](C)CO)C[C@H](C)[C@H](CN(C)Cc2ccncc2)O3)cc1	4.2
Cc1ccc(S(=O)(=O)N(C)C[C@H]2Oc3ccc(NC(=O)NC(C)C)cc3CC(=O)N([C@@H](C)CO)C[C@H]2C)cc1	0.3
CC(C)=CCc1cc(O[C@@H]2O[C@H](CO)[C@@H](O)[C@H](O)[C@H]2O)cc(CC=C(C)C)c1C(O)C(=O)O (some centres not stated)	60.6*
COc1ccc(CN(C)C[C@H]2OCCCC[C@@H](C)Oc3ccc(NS(=O)(=O)c4cccs4)cc3C(=O)N([C@H](C)CO)C[C@H]2C)cc1	7.3
CC(C)NC(=O)Nc1ccc2c(c1)C(=O)N([C@H](C)CO)C[C@@H](C)[C@H](CN(C)C(=O)Cc1ccccc1)OCCCC[C@@H](C)O2	15.4
C[C@@H]1CN([C@H](C)CO)C(=O)c2cccc(NC(=O)Nc3ccc(C(F)(F)F)cc3)c2O[C@@H]1CN(C)Cc1ccc(C(F)(F)F)cc1	-13.3
CN(C)C(=O)C[C@@H]1C[C@H]2c3cc(NC(=O)Nc4ccc(F)cc4)ccc3O[C@H]2[C@H](CO)O1	-2.1
CO[C@H](CN(C)C(=O)c1cc(Cl)cc(Cl)c1)[C@H](C)CN(C(=O)Nc1ccc(F)cc1)[C@H](C)CO	3.2
C[C@H]1CN([C@@H](C)CO)S(=O)(=O)c2ccc(-c3ccc(C#N)cc3)cc2O[C@@H]1CN(C)C(=O)CN(C)C	2.3
CCC(=O)N(C)C[C@H]1Oc2ncc(C3=CCCC3)cc2C(=O)N([C@H](C)CO)C[C@H]1C	2.9
CCCN(C)C[C@H]1OCCCC[C@@H](C)Oc2ccc(NC(=O)CCCN(C)C)cc2C(=O)N([C@@H](C)CO)C[C@@H]1C	7.3
COc1ccc(S(=O)(=O)Nc2cccc3c2O[C@@H](CN(C)S(C)(=O)=O)[C@@H](C)CN([C@@H](C)CO)C3=O)cc1	1.9
C[C@H]1CN([C@@H](C)CO)C(=O)Cc2cc(NS(=O)(=O)c3ccccc3)ccc2O[C@@H]1CN(C)S(C)(=O)=O	-1.6
C[C@@H]1CN([C@@H](C)CO)C(=O)c2cccc(NC(=O)c3ccncc3)c2O[C@H]1CN(C)S(=O)(=O)c1cn(C)cn1	-0.6
COc1c(OC2OC(CO)C(O)C(O)C2O)cc(O)c2c1OC(c1ccccc1)CC2=O (configuration not stated)	36.0
COc1ccccc1CNC(=O)C[C@H]1C[C@@H]2c3cc(NC(=O)C4CCC4)ccc3O[C@@H]2[C@@H](CO)O1	2.3
CC(C)NC(=O)Nc1ccc2c(c1)C(=O)N([C@H](C)CO)C[C@@H](C)[C@H](CN(C)S(=O)(=O)c1ccc(Cl)cc1)OCCCC[C@@H](C)O2	-3.8
CCCN(C)C[C@H]1Oc2cc(-c3cccc(C#N)c3)ccc2S(=O)(=O)N([C@H](C)CO)C[C@H]1C	1.4
O=C(C[C@H]1C[C@@H]2c3cc(NS(=O)(=O)c4ccc(F)cc4)ccc3O[C@@H]2[C@@H](CO)O1)NC1CCCC1	0.5
CNC[C@@H]1Oc2ccc(NC(=O)Nc3ccc4c(c3)OCO4)cc2C(=O)N([C@H](C)CO)C[C@H]1C	4.0
COc1ccc(C#Cc2ccc3c(c2)O[C@H](CN(C)C(=O)NC2CCCCC2)[C@H](C)CN([C@H](C)CO)S3(=O)=O)cc1	-2.6
SMILES	NSD2 block
CCCCCCC/C=N/NC(=O)CCCCCC(=O)O	1.8
C[C@H](CO)N1C[C@H](C)[C@H](CN(C)C(=O)Nc2ccc(F)cc2)Oc2c(NS(=O)(=O)c3ccc(Cl)cc3)cccc2C1=O	0.3
O=c1c(O[C@@H]2O[C@H](CO)[C@@H](O)[C@H](O)[C@H]2O)c(-c2ccc(O)cc2)oc2cc(O)cc(O)c12	-7.7
O=c1c(O[C@@H]2O[C@H](CO)[C@@H](O)[C@H](O)[C@H]2O)c(-c2ccc(O)c(O)c2)oc2cc(O)cc(O)c12	26.6
COC(=O)C1=COC(OC2OC(CO)C(O)C(O)C2O)C2C1C=CC2(O)CO (configuration not stated)	60.2*
Cc1noc(C)c1NC(=O)Nc1ccc2c(c1)C(=O)N([C@@H](C)CO)C[C@H](C)[C@@H](CN(C)C(=O)Nc1ccc(F)cc1)OCCCC[C@H](C)O2	1.7
C[C@H](CO)N1C[C@H](C)[C@H](CN(C)S(=O)(=O)c2ccc(Cl)cc2)Oc2ccc(NC(=O)CCC(F)(F)F)cc2C1=O	-0.2
O=C1CC(c2ccc(O)cc2)Oc2cc(O[C@@H]3O[C@H](CO)[C@@H](O)[C@H](O)[C@H]3O)cc(O)c21 (some centres not stated)	-1.8
O=C(CCCCCCC(=O)Nc1ccccc1O)N/N=C/c1ccccc1Cl	-2.0
COc1ccc(S(=O)(=O)N(C)C[C@H]2OCCCC[C@H](C)Oc3ccc(NS(=O)(=O)c4c(C)noc4C)cc3C(=O)N([C@@H](C)CO)C[C@H]2C)cc1	-0.2
CCCCCCCCc1ccc(-c2ccc(C(=O)O)cc2)cc1	15.1
C/C=C/c1ccc2c(c1)O[C@@H](CN(C)C(=O)c1cccc(F)c1)[C@H](C)CN([C@H](C)CO)S2(=O)=O	-5.5
CC(C)NC(=O)N(C)C[C@@H]1OCCCC[C@H](C)Oc2ccc(NC(=O)Nc3ccc(F)cc3)cc2C(=O)N([C@@H](C)CO)C[C@@H]1C	-2.9
C[C@H](CO)N1C[C@H](C)[C@H](CN(C)S(=O)(=O)c2cccs2)Oc2ccc(NC(=O)CCCCCC(=O)Nc3ccccc3N)cc2C1=O	3.5
